Experimental data as given in the supplement of paper PMC3334620.
In all, about 33,000 sequences were measured (“E-score (-0.5 to 0.5)”: median about -0.04, highest 2% from about 0.36 on). What follows is part of a selection rich in the highest values, with near analogues and random picks from the rest.

target: T1, Hmlalpha2 (UniProt P0CY09); assay: PBM E-score (8-mer binding enrichment) (E-score (-0.5 to 0.5)); higher = stronger / more preferred TF binding; settings: protein concentration: 200 nM; construct: GST-full length
T1 sequence: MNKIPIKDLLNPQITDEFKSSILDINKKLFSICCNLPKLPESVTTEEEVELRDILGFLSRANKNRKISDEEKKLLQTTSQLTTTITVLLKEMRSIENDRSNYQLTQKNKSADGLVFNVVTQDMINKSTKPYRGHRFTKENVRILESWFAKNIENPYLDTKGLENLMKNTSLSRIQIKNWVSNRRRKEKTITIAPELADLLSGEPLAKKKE
Description: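 Universal 'all 10-mer' protein binding microarrays (Agilent AMADID 015681) probed with GST-tagged S. cerevisiae TFs (full-length or DBD) made by in vitro transcription/translation (PURExpress), about 100-200 nM. Bound TF was detected with fluorescent anti-GST. Each ungapped 8-mer (which stands for itself and its reverse complement) is scored by the PBM enrichment score (E-score), a modified Wilcoxon-Mann-Whitney statistic from -0.5 to +0.5, computed with the Universal PBM Analysis Suite. Scale: above 0.35 generally sequence-specific binding.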

| Sequence | PBM E-score |
| --- | --- |
| GCTACACA | 0.323 |
| AAATCTCA | -0.0212 |
| TCATCCCA | -0.231 |
| TAATGTCA | 0.155 |
| AGCAATGG | -0.0784 |
| ACTACTTG | 0.154 |
| CAGGAGCA | -0.173 |
| TAACTCGA | 0.277 |
| TCTTTAAA | 0.0801 |
| CGGTGTTA | 0.253 |
| CTACACAC | 0.391 |
| AAGTTCCC | -0.296 |
| CCGTGTTC | 0.328 |
| ATACCTGA | 0.0295 |
| CATGTAGG | 0.407 |
| ACACGGGG | 0.3 |
| ACGTGTCG | 0.308 |
| CGATTACA | 0.461 |
| CTCTGTAC | -0.00455 |
| GACGTGTA | 0.41 |
| ATGTGTGA | 0.202 |
| ATTGCCAA | -0.206 |
| ACAAGCGA | 0.112 |
| CGATCTCA | -0.0804 |
| AGAATACC | 0.0773 |

| Sequence | PBM E-score |
| --- | --- |
| CTGTAAAG | 0.244 |
| CCATGATC | -0.128 |
| CATGAGTC | 0.175 |
| ACCACGAG | -0.135 |
| CCGTTAAA | 0.125 |
| TATCCTAA | 0.00317 |
| AACAACAG | 0.108 |
| GTGTAGAA | 0.445 |
| CTGTTTAA | 0.11 |
| AGACACGC | 0.147 |
| CATAACAC | 0.397 |
| ACACGTGA | 0.318 |
| TCGTTGCA | 0.0513 |
| ACATGAGA | 0.406 |
| GTTACAGA | 0.0217 |
| ATGTAGGA | 0.236 |
| ACTACAAT | 0.137 |
| GACTGACC | -0.192 |
| GACTCTGA | -0.12 |
| ACATGCTG | 0.377 |
| ACGGACAT | -0.0204 |
| CGATTGCG | -0.0285 |
| AATACACC | 0.307 |
| ATTACGAA | 0.289 |
| CTCTGCAA | -0.0611 |

| Sequence | PBM E-score |
| --- | --- |
| AACACGGT | 0.402 |
| AAGTATTG | 0.0978 |
| ATCACACG | 0.371 |
| CCACGCAC | -0.0131 |
| CATGCGCC | -0.0099 |
| AACCATGC | -0.0458 |
| GCATGTCC | -0.0024 |
| ACGTGTAC | 0.382 |
| CGCGTAGA | 0.359 |
| CGCGTTAG | 0.3 |
| TCTTACAA | 0.229 |
| CGAGCATA | -0.325 |
| GTGTCAAC | 0.305 |
| ATCAAAAA | 0.0225 |
| AATTCTGC | -0.061 |
| ACATGTTA | 0.461 |
| GCCATGCA | 0.0965 |
| GTGTAGTA | 0.323 |
| AGGTAAAT | 0.24 |
| ACACAGCC | 0.317 |
| AATTACAA | 0.436 |
| AATGCCCA | 0.0243 |
| ACAGGGAA | 0.0611 |
| CTGCAAAG | -0.0914 |
| ATACGTAT | 0.308 |

| Sequence | PBM E-score |
| --- | --- |
| AGATTACA | 0.411 |
| ATTGTAAG | 0.0623 |
| CCACTACA | 0.212 |
| CTACACCC | 0.0904 |
| GGGTAAAA | 0.185 |
| CCCATGTC | 0.161 |
| ACGAGGGA | -0.0452 |
| CGTGTCAG | 0.273 |
| CAGCTGTA | -0.117 |
| TGAAGGAA | -0.0399 |
| CACGTGTA | 0.444 |
| GTATATAA | 0.29 |
| AAGTGTAG | 0.0742 |
| GAGGGAAC | -0.165 |
| TAATTAGA | 0.167 |
| ACGTACAT | 0.381 |
| AGATCCTA | -0.165 |
| CACACGTA | 0.271 |
| CGAATACG | 0.259 |
| AGCTGCAG | -0.168 |
| AATTACTA | 0.257 |
| CTCGTGTC | 0.257 |
| ATGTTATC | 0.401 |
| CGTTGTAG | 0.242 |
| AGTACTAA | 0.173 |

| Sequence | PBM E-score |
| --- | --- |
| CGTTACAA | 0.318 |
| ATATCACC | 0.0884 |
| CACGTAAC | 0.196 |
| CGCTTGCA | -0.0244 |
| CGACAATC | -0.19 |
| ATCGCGGA | -0.302 |
| ACATATGG | 0.104 |
| AGAGTGCA | -0.0981 |
| AGAGCGGG | -0.166 |
| ACACGCAT | 0.388 |
| CTGTTATA | 0.29 |
| GGCCCGAA | -0.135 |
| AGCGAGTC | -0.136 |
| ACGTTAAA | 0.362 |
| ACTGCAGG | -0.11 |
| TAGTGTAA | 0.323 |
| CGGTCAGA | -0.199 |
| ACCCTAAA | -0.212 |
| TGAATAAA | 0.245 |
| ACTCTCCT | -0.223 |
| CTGCCAGC | -0.238 |
| CCTGGACC | -0.0273 |
| TAACACCA | 0.314 |
| ATGTAGAG | 0.376 |
| CAATGTAG | 0.172 |

| Sequence | PBM E-score |
| --- | --- |
| TTCATGAA | -0.00198 |
| CAGCATTA | 0.109 |
| CATGTTTA | 0.437 |
| ATGTTACC | 0.317 |
| CCCTACAC | 0.247 |
| CATGTTGA | 0.477 |
| ACTTGTAC | 0.12 |
| GATCTTTA | 0.131 |
| GCGTGTCC | 0.142 |
| CGATTTTA | 0.081 |
| ATTCCCAC | -0.125 |
| ACGTGTGG | 0.136 |
| GAGGTCAA | -0.0488 |
| CAGATTTC | -0.132 |
| ACGACCCA | -0.0906 |
| GCAAGCGA | 0.0703 |
| CGAATTCA | -0.0293 |
| CACATAGA | 0.0951 |
| ACGTTAAT | 0.304 |
| ATAATACC | 0.0152 |
| CCATGTAG | 0.416 |
| AAAGCGAC | 0.0782 |
| AACCTAGA | -0.109 |
| GTCGTGTA | 0.464 |
| GAAGCAAA | 0.156 |

| Sequence | PBM E-score |
| --- | --- |
| AATACTCA | 0.18 |
| TTTACAAA | 0.412 |
| CCTTGTTA | 0.371 |
| CGTGTAGC | 0.344 |
| ATATAACA | 0.384 |
| TATGTAGA | 0.424 |
| ACCACGTA | 0.254 |
| AGTTACAC | 0.426 |
| TAAGTGGA | 0.0716 |
| CCAAGCGC | -0.0307 |
| GGCGTTAA | 0.216 |
| CGTTGTAC | 0.278 |
| GTTAAAAC | 0.343 |
| CTTACATC | 0.283 |
| AAAACACG | 0.426 |
| GATGCATC | 0.0847 |
| AAACCTCT | -0.08 |
| CAAGGTCC | -0.193 |
| CTTGTAAA | 0.452 |
| AGAGAATG | -0.0972 |
| ACACGTGT | 0.432 |
| GGATTAGA | -0.216 |
